# Data as given in ChEMBL document CHEMBL1961873, “Compounds: GSK PKIS; Assays: Nanosyn kinase panel” (2012).
# What was measured:
# [1] = biological target: T1, Inhibitor of nuclear factor kappa-B kinase subunit epsilon (Homo sapiens) (UniProt Q14164); settings: at 1 µM;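 also: reported values are averaged percent inhibition figures against human IKKε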
# T1 sequence (whole entry): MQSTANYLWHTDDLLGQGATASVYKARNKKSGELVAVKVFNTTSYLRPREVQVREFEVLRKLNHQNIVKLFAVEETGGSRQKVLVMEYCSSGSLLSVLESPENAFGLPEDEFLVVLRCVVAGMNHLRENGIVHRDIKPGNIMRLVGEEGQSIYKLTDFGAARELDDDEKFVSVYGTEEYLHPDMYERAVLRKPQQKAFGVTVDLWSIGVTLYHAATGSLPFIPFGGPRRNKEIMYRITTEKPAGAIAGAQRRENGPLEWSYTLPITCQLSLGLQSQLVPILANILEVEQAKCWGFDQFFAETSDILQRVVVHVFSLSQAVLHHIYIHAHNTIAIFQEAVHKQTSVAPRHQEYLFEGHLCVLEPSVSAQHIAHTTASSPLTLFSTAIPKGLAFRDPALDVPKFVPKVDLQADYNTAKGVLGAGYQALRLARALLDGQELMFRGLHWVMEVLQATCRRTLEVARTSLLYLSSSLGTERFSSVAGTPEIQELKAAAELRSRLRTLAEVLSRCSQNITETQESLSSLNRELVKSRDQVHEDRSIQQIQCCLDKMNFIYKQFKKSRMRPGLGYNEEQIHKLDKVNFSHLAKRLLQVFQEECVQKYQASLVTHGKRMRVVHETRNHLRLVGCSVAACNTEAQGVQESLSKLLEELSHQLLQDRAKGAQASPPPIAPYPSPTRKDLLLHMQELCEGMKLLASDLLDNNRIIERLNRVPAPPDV
# [2] = biological target: T2, Serine/threonine-protein kinase Nek1 (Homo sapiens) (UniProt Q96PY6); settings: at 0.1 µM
# T2 sequence (whole entry): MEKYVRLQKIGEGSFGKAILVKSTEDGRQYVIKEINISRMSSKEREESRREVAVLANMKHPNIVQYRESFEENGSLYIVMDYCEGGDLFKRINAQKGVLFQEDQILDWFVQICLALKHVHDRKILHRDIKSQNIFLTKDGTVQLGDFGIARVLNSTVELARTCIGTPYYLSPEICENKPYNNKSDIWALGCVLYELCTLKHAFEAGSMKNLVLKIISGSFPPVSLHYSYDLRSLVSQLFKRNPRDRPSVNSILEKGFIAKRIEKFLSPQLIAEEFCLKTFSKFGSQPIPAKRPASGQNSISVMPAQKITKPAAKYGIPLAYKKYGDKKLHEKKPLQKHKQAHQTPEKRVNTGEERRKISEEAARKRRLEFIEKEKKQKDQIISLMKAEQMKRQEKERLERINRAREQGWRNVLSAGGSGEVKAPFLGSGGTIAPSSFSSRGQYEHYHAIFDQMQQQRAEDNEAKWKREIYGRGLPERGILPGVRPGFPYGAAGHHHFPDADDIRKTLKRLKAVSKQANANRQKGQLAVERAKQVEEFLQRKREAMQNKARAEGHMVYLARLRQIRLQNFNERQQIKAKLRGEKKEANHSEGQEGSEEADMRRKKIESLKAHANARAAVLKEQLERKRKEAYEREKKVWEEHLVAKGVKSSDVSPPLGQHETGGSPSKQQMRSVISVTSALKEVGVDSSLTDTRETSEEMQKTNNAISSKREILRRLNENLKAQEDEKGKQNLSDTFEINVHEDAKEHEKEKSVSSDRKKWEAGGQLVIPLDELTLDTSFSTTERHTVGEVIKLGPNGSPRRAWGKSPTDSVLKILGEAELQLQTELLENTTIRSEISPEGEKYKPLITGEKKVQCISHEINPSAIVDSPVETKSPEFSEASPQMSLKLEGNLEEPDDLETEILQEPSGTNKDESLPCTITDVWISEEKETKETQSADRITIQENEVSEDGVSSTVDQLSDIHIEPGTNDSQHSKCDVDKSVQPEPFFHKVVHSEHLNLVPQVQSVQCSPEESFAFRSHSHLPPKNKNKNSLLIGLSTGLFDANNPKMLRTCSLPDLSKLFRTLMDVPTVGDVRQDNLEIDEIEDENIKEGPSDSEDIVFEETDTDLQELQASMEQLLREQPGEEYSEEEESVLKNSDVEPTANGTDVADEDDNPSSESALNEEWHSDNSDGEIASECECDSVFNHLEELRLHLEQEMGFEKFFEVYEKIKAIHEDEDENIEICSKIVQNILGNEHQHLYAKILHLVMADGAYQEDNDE
# [3] = biological target: T2, Serine/threonine-protein kinase Nek1 (Homo sapiens); settings: at 1 µM
# [4] = biological target: T3, Serine/threonine-protein kinase Nek2 (Homo sapiens) (UniProt P51955); settings: at 0.1 µM
# T3 sequence (whole entry): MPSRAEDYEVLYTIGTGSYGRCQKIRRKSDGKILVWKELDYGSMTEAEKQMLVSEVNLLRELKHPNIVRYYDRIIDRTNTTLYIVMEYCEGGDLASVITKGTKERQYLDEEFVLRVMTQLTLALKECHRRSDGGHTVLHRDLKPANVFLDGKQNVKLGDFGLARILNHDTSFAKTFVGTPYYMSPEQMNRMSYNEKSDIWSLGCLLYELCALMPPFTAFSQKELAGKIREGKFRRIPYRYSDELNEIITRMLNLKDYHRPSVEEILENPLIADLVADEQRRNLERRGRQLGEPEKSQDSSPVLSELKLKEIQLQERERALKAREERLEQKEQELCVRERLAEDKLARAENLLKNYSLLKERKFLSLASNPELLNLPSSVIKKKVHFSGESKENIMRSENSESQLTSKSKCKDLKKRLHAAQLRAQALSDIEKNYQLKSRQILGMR
# [5] = biological target: T3, Serine/threonine-protein kinase Nek2 (Homo sapiens); settings: at 1 µM
# [6] = biological target: Serine/threonine-protein kinase Nek6 (Homo sapiens) (UniProt Q9HC98); settings: at 0.1 µM
# [7] = biological target: Serine/threonine-protein kinase Nek6 (Homo sapiens) (UniProt Q9HC98); settings: at 1 µM
# [8] = biological target: Serine/threonine-protein kinase Nek7 (Homo sapiens) (UniProt Q8TDX7); settings: at 0.1 µM
# [9] = biological target: Serine/threonine-protein kinase Nek7 (Homo sapiens) (UniProt Q8TDX7); settings: at 1 µM
# [10] = biological target: T4, Serine/threonine-protein kinase Nek9 (Homo sapiens) (UniProt Q8TD19); settings: at 0.1 µM;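 also: reported value is the mean percent inhibition of NEK9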
# T4 sequence (whole entry): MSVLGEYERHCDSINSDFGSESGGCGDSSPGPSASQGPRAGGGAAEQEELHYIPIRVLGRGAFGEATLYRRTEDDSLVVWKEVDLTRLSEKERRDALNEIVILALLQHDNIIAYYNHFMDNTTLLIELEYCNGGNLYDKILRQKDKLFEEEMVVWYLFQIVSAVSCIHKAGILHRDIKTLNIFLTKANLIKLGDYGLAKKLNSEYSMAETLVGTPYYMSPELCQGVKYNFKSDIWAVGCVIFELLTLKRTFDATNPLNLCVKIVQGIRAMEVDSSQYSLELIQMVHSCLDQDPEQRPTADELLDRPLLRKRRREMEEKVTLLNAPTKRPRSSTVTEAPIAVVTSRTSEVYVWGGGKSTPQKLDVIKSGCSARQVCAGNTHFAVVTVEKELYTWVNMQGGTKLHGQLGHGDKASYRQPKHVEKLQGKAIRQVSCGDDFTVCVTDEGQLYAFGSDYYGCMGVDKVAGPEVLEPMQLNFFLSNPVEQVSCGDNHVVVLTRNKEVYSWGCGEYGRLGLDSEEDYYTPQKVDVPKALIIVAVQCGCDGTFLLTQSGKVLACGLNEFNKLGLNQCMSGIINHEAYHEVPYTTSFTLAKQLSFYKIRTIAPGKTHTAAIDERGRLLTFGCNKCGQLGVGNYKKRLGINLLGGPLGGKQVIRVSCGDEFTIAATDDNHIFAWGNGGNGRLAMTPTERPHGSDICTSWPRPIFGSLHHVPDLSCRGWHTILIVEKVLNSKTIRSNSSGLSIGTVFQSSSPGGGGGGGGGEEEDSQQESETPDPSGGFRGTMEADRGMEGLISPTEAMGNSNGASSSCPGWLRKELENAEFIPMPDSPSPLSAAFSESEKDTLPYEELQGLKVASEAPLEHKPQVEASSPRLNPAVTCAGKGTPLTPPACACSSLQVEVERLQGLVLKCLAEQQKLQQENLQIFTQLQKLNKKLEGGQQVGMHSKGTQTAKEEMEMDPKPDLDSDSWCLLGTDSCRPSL
# Chain of Serine/threonine-protein kinase Nek6 (Homo sapiens) (Q9HC98 whole entry): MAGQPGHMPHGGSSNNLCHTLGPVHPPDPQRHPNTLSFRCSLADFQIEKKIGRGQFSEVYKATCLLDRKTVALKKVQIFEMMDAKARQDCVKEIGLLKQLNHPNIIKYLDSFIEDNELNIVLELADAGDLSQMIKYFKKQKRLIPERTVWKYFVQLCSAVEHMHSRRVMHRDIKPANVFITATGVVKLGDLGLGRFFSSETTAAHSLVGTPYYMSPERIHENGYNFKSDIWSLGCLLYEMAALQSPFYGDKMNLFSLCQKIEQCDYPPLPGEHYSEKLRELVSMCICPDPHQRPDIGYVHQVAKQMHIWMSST
# Chain of Serine/threonine-protein kinase Nek7 (Homo sapiens) (Q8TDX7 whole entry, looked up): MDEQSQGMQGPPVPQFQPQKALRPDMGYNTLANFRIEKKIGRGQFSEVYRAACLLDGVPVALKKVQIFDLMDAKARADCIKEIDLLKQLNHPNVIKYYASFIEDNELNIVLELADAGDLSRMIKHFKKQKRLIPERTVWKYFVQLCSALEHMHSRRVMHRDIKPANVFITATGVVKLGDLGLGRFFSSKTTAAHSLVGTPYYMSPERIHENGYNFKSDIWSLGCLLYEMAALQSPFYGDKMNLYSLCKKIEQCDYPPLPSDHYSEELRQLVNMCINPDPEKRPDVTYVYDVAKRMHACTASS
structure (smiles),measurement,setting,value
CC(=O)Nc1cccc(C#Cc2cncnc2Nc2ccc(OCc3cccc(F)c3)c(Cl)c2)n1,inhibition,[1],1.53%
same,inhibition,[2],-2.25%
same,inhibition,[3],1.58%
same,inhibition,[4],-2.96%
same,inhibition,[5],-1.9%
same,inhibition,[6],1.43%
same,inhibition,[7],4.26%
same,inhibition,[8],-4.17%
same,inhibition,[9],-3.8%
same,inhibition,[10],0.45%
